# Laboratory results published in PubChem BioAssay AID624052 (National Center for Advancing Translational Sciences (NCATS), 2012).
# Active and inactive are the calls of the source.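 The calls were made as follows: active = IC50 at or below 10 µM; inconclusive = IC50 above 10 µM but below 20 µM; inactive = IC50 of 20 µM or more.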
# Target: Neuropeptide S receptor (Homo sapiens) (UniProt Q6W5P4)
# Test: Robust Characterization of Calcium Signal Transduction Antagonists of the Neuropeptide S Receptor: SAR
# Settings: CHO-NPSR cells, NPS-induced calcium fluorescence (FDSS)
# Source text: Neuropeptide S receptor (NPSR), previously known as GPR154, is a recently de-orphanized G protein coupled receptor. Its endogenous ligand is the 20 amino acids peptide Neuropeptide S (NPS). […] NPS and its receptor are found in various tissues. Specifically they are highly expressed in brain areas that have been implicated in modulation of arousal, stress and anxiety. Central administration of NPS in mice produces an unusual profile of activity by inducing wakefulness and arousal, while at the same time suppressing anxiety. Therefore, NPSR may represent a novel drug target for the treatment of sleep and anxiety disorders. To identify NPSR antagonists, we developed a cell-based assay with transfected NPS receptor. NPS can stimulate the production of cAMP as well as release intracellular calcium in Chinese hamster ovary cells stably expressing NPS receptor. This change in intracellular calcium can be detected using a calcium indicator dye on a calcium imaging plate reader system (FDSS). This particular assay uses a high density of sampling across concentration-response space to establish more confidence estimates of potency. NIH Chemical Genomics Center [NCGC] NIH Molecular Libraries Probe Production centers Network [MLPCN] MLPCN Grant: DA026210 Assay Submitter (PI): Heilig, Markus Alexander
# A Chinese hamster ovary (CHO) cell line stably expressing the NPS receptor (CHO-NPSR) was obtained from Dr. Heilig lab at NIAAA and maintained in F-12 Kaighn's media (Invitrogen, Carlsbad, CA, 21127) supplemented with 10 % FBS, 100 units/ml penicillin, 100 ug/ml streptomycin and 250 ug/ml geneticin at 37C, 5% CO2 in a humidified atmosphere. Before the assay, aliquots of cells were frozen and stored at -135C. The assay was performed on a FDSS-7000 kinetic plate reader in 1536-well format. For both agonist (1-220s) and antagonist (221-400s) phases, the maximums of kinetic fluorescence responses were converted separately into text files using the instrument's software data export utility. Data for agonist response were normalized to the controls for basal activity (DMSO only) and 100% activation (NPS). Data for antagonist response were normalized to the controls for basal activity (DMSO only) and 100% inhibition (No NPS control). AC50 values were determined from concentration-response data modeled with the standard Hill equation. NPS 1536-well FDSS assay protocol: (1) Frozen CHO-NPSR cells were thaw, washed once with fresh media and resuspended in F-12 Kaighn's media supplemented with 10 % FBS, 100 units/ml penicillin and 100 ug/ml streptomycin. Cells were plated at 3 ul/well (1200 cells) to black, clear-bottom, tissue-culture treated 1536-well plates, and then cultured at 37C, 5 % CO2 for 16 to 30 hours. […]
# Sequence of Neuropeptide S receptor (Homo sapiens) (Q6W5P4 whole entry, looked up): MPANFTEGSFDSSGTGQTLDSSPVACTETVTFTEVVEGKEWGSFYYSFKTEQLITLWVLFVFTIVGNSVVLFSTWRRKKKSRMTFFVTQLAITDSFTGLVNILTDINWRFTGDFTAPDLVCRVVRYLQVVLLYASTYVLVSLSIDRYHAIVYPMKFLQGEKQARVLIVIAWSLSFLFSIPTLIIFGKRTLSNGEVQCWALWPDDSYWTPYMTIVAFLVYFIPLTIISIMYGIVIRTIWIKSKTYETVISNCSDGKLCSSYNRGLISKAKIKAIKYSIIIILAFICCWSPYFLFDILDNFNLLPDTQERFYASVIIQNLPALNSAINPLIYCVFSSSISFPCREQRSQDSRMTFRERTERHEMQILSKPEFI
row,Compound,IC50
1,COc1ccc(C2c3c(ncn(CCN4CCOCC4)c3=N)Oc3ccc4ccccc4c32)cc1OC (centres undefined),4940 nM (active)
2,Cc1c(P(=S)(c2ccccc2)c2ccccc2)[n+]2ccccc2n1C/C=C/c1ccccc1,36.5 nM (active)
3,CCC(C)(CCN1CCOCC1)N(Cc1cc2ccccc2n(C)c1=O)C(=O)C1CCCCC1 (centres undefined),57.8 nM (active)
4,O=C1OC(c2ccccc2)(c2ccccc2)N2CCN(C(=O)NCc3ccc(F)cc3)CC12 (centres undefined),570 nM (active)
